# Laboratory results published in ChEMBL document CHEMBL3988442, “University of Dundee, Small-Polar-MMV Screening Library” (2021).
# For part of these data: Results with a measured potency or affinity are listed apart.
# Tests used:
# Design in all cases: scale not given: direction of the effect not stated beside the values
# [1] = target: Protein translocase subunit SecA (Escherichia coli (strain K12)) (UniProt P10408); experiment: Assay to Identify E. coli SecA ATPase Inhibitors; type: functional; settings: 30 µM
# [2] = target: T1, Ubiquitin-activating enzyme e1, putative (Leishmania donovani (strain BPK282A1)) (UniProt E9BSI1); experiment: Leishmania donovani Ubiquitin Activating Enzyme (LdE1); type: functional; settings: 30 µM
# T1 sequence (whole entry): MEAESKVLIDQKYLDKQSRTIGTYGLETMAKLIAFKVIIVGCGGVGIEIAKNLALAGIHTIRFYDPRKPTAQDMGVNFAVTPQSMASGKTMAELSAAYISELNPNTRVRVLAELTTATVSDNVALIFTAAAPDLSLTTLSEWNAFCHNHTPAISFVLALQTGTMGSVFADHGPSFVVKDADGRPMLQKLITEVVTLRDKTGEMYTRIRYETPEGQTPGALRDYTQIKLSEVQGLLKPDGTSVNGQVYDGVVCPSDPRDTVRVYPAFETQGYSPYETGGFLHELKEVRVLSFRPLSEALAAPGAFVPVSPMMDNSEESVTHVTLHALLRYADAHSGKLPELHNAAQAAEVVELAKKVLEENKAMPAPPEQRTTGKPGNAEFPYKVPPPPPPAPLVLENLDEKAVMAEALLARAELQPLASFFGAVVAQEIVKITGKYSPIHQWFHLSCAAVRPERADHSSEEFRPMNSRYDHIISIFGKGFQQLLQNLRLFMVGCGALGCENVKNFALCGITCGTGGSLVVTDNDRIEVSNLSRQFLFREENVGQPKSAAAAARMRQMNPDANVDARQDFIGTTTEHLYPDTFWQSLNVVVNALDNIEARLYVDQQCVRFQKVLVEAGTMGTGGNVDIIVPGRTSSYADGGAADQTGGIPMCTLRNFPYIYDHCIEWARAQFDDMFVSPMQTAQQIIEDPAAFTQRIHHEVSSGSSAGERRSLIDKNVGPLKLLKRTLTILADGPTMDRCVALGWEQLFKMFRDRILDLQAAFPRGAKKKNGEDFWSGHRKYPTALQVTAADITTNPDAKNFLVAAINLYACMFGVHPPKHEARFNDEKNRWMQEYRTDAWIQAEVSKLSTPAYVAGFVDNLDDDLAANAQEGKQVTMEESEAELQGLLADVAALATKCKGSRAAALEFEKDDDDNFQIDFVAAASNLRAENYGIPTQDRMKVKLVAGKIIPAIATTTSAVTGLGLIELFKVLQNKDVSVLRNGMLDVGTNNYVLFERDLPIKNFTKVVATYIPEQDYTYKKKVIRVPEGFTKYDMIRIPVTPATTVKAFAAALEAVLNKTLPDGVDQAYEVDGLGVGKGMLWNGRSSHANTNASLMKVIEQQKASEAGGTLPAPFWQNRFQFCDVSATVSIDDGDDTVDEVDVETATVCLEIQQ
# [3] = target: T2, Aspartate--tRNA(Asp/Asn) ligase (Mycobacterium tuberculosis (strain ATCC 25618 / H37Rv)) (UniProt P9WFW3); experiment: Assay for Asp RNA synthetase-1 from Mycobacterium tuberculosis; type: functional; settings: 30 µM; note: in the data most compounds retested in dose-response had high values
# T2 sequence (whole entry): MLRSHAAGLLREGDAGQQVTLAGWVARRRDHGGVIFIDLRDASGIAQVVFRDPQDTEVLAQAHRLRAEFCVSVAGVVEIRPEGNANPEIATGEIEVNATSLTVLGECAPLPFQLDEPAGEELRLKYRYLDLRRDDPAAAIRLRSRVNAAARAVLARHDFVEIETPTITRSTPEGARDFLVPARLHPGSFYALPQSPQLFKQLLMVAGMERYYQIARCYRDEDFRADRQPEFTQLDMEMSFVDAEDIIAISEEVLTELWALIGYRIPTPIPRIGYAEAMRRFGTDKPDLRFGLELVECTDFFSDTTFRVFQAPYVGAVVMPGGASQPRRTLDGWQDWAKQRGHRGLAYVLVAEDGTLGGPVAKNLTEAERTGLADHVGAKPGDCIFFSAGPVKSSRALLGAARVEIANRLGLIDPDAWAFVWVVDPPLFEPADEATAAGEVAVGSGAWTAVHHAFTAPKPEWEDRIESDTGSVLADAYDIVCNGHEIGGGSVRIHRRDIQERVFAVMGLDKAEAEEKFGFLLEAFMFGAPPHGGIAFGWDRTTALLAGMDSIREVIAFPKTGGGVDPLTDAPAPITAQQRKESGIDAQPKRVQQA
# [4] = target: AMP-activated protein kinase, AMPK (Homo sapiens) (UniProt P54646+O43741+P54619+Q9UGJ0+Q9Y478+Q13131+Q9UGI9); experiment: AMP-dependent Kinase enzyme assay. An in vitro enzyme assay that detects ADP turnover that is directly proportional to AMPK activity. This uses naive AMPK that is activated during the assay with MK-8722; type: functional; settings: 30 µM
# [5] = target: Sialic acid-binding Ig-like lectin 9 (Homo sapiens) (UniProt Q9Y336); experiment: Hs-Siglec9 ALPHAscreen SOP 20170721; settings: 10 µM
# [6] = system: Trypanosoma cruzi; experiment: Trypanosoma cruzi phosphomannomutase and mannose-1-phosphate guanylyltransferase assay; type: functional; settings: 10 µM
# [7] = target: T3, Arginase-2, mitochondrial (Homo sapiens) (UniProt P78540); experiment: in vitro enzyme assay to detect the production of urea directly proportional to the activity of Arginase II; type: functional; settings: 33.3 µM; note: in the data most compounds retested in dose-response had high values
# T3 sequence (whole entry): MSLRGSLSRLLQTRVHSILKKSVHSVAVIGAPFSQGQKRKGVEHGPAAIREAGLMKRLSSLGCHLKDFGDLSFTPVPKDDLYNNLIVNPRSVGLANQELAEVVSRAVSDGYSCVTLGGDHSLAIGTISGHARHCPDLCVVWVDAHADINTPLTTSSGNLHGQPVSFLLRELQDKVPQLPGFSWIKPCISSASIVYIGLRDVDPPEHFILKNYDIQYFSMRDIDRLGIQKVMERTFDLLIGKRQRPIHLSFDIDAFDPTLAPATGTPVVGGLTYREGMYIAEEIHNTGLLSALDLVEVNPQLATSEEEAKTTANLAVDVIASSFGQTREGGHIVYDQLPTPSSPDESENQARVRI
# [8] = target: T4, Proteasome subunit beta (Trypanosoma cruzi) (UniProt O96673); experiment: Trypanosoma cruzi proteasome chymotrypsin-like activity (TcProtChymo) assay.; note: in the data most compounds retested in dose-response had high values; type: functional; settings: 9.37 µM
# T4 sequence (whole entry): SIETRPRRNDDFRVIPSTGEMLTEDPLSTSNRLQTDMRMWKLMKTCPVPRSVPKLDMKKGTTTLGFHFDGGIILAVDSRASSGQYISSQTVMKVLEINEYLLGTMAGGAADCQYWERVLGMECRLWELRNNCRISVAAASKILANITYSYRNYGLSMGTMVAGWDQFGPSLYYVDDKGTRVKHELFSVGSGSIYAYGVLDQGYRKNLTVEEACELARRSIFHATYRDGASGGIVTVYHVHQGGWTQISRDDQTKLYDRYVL
# [9] = organism: Homo sapiens; experiment: To identify inhibition of the IFN signalling (Jak-Stat) pathway via expression of an eGFP reporter gene under the control of an IFN-stimulated response element (ISRE) containing MxA promoter.; type: functional; settings: 30 µM
# [10] = target: Shiga toxin 2 (Escherichia coli O157:H7) (UniProt P09385+P09386); experiment: E. coli 0.157:H7 Shiga Toxin SOP - stx2 screening assay; type: functional; settings: 30 µM
# [11] = target: T5, Tyrosyl-tRNA synthetase, putative (Trypanosoma cruzi (strain CL Brener)) (UniProt Q4DSP6); experiment: Trypanosoma cruzi tyrosyl tRNA synthetase (TcYRS) _High Tyrosine SOP; type: functional; settings: 30 µM; note: in the data most compounds retested in dose-response had high values
# T5 sequence (whole entry): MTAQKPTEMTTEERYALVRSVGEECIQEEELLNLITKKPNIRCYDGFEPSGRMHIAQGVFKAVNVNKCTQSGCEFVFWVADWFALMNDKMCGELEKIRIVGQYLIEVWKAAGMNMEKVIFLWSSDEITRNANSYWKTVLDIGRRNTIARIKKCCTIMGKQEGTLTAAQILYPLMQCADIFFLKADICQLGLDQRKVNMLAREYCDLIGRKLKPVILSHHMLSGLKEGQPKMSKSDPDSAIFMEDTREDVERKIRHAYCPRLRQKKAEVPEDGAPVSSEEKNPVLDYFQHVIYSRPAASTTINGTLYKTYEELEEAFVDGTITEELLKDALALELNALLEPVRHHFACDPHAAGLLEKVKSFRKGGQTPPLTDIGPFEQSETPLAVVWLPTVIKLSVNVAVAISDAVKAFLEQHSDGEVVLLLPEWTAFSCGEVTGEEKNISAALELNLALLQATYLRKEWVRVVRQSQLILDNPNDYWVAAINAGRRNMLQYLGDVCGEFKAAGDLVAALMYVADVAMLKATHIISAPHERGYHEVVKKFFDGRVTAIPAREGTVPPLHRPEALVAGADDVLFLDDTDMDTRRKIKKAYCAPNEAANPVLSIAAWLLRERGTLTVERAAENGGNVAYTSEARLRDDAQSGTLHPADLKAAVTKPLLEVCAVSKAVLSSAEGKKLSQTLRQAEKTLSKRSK
# [12] = target: T5, Tyrosyl-tRNA synthetase, putative (Trypanosoma cruzi (strain CL Brener)); experiment: Trypanosoma cruzi tyrosyl tRNA synthetase (TcYRS) SOP; type: functional; settings: 30 µM
# [13] = target: Chromo domain-containing protein 1 (Saccharomyces cerevisiae (strain ATCC 204508 / S288c) (Baker's yeast)) (UniProt P32657); experiment: ScCHD-1 Enzyme Inhibition Assay; type: functional; settings: 30 µM; note: in the data most compounds retested in dose-response had high values
# Chromo domain-containing protein 1 (Saccharomyces cerevisiae (strain ATCC 204508 / S288c) (Baker's yeast)), sequence (P32657 whole entry, the tested form may be a part): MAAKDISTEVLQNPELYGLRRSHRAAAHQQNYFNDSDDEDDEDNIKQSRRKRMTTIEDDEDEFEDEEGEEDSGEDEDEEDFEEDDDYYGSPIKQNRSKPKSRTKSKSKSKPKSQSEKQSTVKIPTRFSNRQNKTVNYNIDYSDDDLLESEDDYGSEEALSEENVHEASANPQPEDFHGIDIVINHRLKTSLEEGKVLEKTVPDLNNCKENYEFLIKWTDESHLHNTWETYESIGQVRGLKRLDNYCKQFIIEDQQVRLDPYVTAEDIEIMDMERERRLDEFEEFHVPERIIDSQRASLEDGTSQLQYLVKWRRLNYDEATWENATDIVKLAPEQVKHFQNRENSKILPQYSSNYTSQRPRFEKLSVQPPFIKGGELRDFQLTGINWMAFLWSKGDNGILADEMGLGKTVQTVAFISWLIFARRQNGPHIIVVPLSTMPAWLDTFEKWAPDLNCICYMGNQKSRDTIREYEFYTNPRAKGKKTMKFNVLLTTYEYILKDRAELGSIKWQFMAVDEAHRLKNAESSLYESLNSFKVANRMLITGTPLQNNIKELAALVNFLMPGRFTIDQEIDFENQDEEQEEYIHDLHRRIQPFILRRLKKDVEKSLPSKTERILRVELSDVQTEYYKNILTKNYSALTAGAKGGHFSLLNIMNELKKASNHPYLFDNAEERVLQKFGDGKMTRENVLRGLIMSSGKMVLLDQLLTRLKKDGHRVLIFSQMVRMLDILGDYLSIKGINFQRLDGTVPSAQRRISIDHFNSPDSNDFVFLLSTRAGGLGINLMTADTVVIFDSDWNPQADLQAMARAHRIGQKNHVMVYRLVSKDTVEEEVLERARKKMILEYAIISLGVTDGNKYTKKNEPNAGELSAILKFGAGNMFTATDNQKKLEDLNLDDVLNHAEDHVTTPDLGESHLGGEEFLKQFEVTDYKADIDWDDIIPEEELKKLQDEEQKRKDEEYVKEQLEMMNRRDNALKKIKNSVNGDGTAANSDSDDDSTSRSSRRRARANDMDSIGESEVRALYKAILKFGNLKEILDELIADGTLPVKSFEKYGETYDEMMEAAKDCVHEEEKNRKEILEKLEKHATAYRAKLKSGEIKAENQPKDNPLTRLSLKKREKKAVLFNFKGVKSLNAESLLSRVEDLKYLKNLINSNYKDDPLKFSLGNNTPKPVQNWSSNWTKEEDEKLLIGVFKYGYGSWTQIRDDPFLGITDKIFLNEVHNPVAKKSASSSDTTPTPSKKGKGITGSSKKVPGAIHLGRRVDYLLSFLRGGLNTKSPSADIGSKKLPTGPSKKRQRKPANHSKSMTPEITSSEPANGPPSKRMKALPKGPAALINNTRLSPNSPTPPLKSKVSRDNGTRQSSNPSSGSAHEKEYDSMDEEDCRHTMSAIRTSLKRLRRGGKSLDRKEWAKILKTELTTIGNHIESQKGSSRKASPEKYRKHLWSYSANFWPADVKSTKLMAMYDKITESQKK
# Protein translocase subunit SecA (Escherichia coli (strain K12)), sequence (P10408 whole entry): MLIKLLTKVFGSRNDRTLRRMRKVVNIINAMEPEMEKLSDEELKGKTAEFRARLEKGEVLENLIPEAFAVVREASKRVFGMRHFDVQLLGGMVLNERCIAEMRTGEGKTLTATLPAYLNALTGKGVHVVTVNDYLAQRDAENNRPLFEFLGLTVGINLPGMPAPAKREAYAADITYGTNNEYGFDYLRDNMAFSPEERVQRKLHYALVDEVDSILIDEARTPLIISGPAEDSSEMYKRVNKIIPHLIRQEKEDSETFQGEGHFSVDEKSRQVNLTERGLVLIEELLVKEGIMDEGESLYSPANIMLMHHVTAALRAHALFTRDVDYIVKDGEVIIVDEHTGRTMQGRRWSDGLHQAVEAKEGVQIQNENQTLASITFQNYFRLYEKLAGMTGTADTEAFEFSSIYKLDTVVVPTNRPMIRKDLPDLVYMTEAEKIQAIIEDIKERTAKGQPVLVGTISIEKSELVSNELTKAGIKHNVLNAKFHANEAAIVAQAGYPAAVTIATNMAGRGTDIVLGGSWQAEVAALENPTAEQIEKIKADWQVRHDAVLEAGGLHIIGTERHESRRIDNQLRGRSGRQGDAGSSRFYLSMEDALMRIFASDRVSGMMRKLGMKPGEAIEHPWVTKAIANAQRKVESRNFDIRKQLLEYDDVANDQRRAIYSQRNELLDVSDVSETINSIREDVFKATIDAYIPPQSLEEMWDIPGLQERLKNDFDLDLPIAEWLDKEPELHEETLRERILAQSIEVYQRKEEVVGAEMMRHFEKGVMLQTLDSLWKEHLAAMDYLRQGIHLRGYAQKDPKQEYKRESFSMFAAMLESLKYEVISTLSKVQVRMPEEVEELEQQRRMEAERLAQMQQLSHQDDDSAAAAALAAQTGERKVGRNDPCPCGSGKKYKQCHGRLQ
# Sialic acid-binding Ig-like lectin 9 (Homo sapiens), sequence (Q9Y336 whole entry): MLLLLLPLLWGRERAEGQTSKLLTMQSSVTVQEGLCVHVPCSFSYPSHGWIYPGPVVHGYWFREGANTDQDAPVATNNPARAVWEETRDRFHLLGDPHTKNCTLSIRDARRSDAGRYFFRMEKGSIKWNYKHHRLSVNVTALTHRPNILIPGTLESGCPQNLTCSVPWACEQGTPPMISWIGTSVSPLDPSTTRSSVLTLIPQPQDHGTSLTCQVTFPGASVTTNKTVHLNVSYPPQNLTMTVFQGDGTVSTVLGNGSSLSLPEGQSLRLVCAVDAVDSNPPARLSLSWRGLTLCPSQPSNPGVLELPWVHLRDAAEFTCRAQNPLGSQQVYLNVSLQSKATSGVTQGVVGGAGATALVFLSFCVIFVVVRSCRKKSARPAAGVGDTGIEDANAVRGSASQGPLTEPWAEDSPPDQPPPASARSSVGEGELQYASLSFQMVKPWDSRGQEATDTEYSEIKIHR
Structure (SMILES),Percent Effect [1] [%],Percent Effect [2] [%],Percent Effect [3] [%],Percent Effect [4] [%],Percent Effect [5] [%],Percent Effect [6] [%],Percent Effect [7] [%],Percent Effect [8] [%],Percent Effect [9] [%],Percent Effect [10] [%],Percent Effect [11] [%],Percent Effect [12] [%],Percent Effect [13] [%]
c1cc(CO[C@@H]2CC[C@H]3[C@H]2OCCN3CC2CCOCC2)ccn1,1.51,16.2,5.55,7.58,-13.8,-4.79,-0.319,3.51,45.1,-7.6,2.16,10.3,-9.05
Cc1cnc(N2CCCC3(CCCN(C)C3)C2)nc1 (centres undefined),-4.89,0,-0.912,0.0306,4.33,3.37,-6.79,8.82,-22.4,7.25,-2.08,8.64,-5.6
CCCN1CCN(Cc2nccn2CC)C(C)C1 (centres undefined),-1.91,13.5,1.06,-5.87,-10.4,-2.54,-1.67,8.54,32.2,-11.5,8.91,8.54,-3.53
Cc1cc(CN2C[C@@H]3CCCO[C@@H]3[C@H](Nc3ccccn3)C2)no1,-6.36,8.11,1.17,2.41,16.5,1.47,4.22,7.3,2.28,10.7,5.38,16.1,-5.82
Cc1ccc(N2CCO[C@H]3CN(Cc4ccncc4)C[C@H]32)nn1,-2.06,2.7,2.28,3.63,-2.84,-2.83,1.59,19.6,4.04,-5.64,8.65,10.3,-5.13
Cc1nc(CN2CCOCC3(CCN(c4ncccn4)C3)C2)cs1 (centres undefined),-4.37,10.8,2.24,2.91,-0.742,1.17,3.75,6.68,-5.73,-14.6,13.9,11,-4.52
CN1CCC2(CC1)CNC(=O)c1ccccc1O2,-3.91,6.76,-2.4,13.4,4.99,-5.34,0.232,10.3,1.44,12.6,6.45,6.49,-6.62
Cc1noc([C@@H]2C[C@H]3CN(Cc4cc(C)on4)C[C@H]3O2)n1,-0.923,10.4,2.67,5.31,-5.26,-4.63,9.68,12.4,10.4,-9.84,3.17,6.41,-8.87
COCCO[C@@H]1C[C@H]2CN(C(=O)c3ccc(C)nc3)CCN2C1,0.459,10.7,6.84,-2.91,3.06,-3.86,-51.4,8.89,-12.5,-18.6,4.17,15,-6.6
CCn1cc(CN2CCCN(C(=O)Cc3cccs3)CC2)cn1,-4.84,22.8,-2.8,-10.6,3.48,6.52,-0.76,15.6,-4.27,-21.2,10.3,29.1,-8.38
c1cc(CN2CCO[C@H]3[C@H](OCC4CCCC4)CC[C@@H]32)ccn1,-2.78,5.41,5.76,0.694,-1.13,-3.81,1.59,19,24.5,1.34,-2.16,7.69,2.01
c1ccc(CO[C@@H]2CO[C@@]3(CCN(Cc4ccccn4)C3)C2)nc1,-5.26,6.67,0.581,5.55,4.84,-1.18,4.75,6.84,-42,-15.8,5.29,5.13,-3.05
Cc1oc(-c2ccco2)nc1CC(=O)N1CCN(CC(C)(C)O)CC1,-3.06,5.2,0.144,-3.3,5.79,-0.294,5.68,8,22.9,30.6,2.86,9.41,-21.6
c1cc(CO[C@@H]2CC[C@H]3[C@H]2OCCN3Cc2ccoc2)ccn1,-1.76,13.5,9.49,9.36,-7.31,-1.66,2.23,27.1,33.2,1.68,1.08,10.3,1.36
COc1cc(CNC(C)Cn2cccn2)cc(OC)c1OC (centres undefined),0.206,18.2,-3.28,0.589,-6.87,-7.3,4.98,2.87,29.8,-15.9,7.77,14.6,-9.78
CN1CCCC(c2n[nH]c3ncccc23)C1 (centres undefined),-3.58,-1.35,-7.01,6.99,2.48,-0.198,-0.232,5.93,-5.01,1.35,2.15,1.3,6.39
O=C(c1ccsc1)N1CCN2C[C@H](OCc3cccnc3)C[C@H]2C1,-4.24,10.7,-1.78,8.09,-1.36,-4.53,3.96,11.5,8.09,1.7,1.06,-8.97,-3.5
CCN(CC)C(=O)c1ccc(NC(=O)CNc2ccc(Br)cc2F)cc1,-3.06,10.5,0.958,1.85,-6.58,1.85,-17.8,12,2.22,-41.8,5.32,20.8,-13
